According to the supplement of paper PMC11634586:
Counter-ions that a name gives are not always drawn.

What follows are compounds tested on NCI-H1688 (assay: inhibition of cell viability relative to untreated control (fraction); higher = stronger growth inhibition, active = 0.5 or more). Details: 30 µM; 24 h.
Outline: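 NCI-H1688 small cell lung cancer cells were plated in 96-well plates at 3 × 10^3 cells/well, and 24 h later they were exposed to a natural compound library (TargetMol) at 30 µM for 24 h at 37°C with 5% CO2. Viability was measured in triplicate using Cell Counting Kit-8, read as absorbance at 450 nm. Inhibition of cell viability is given as a fraction, calculated from viability normalised to untreated cells.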

| Structure (SMILES) | inhibition of cell viability |
| --- | --- |
| C[C@@H]1O[C@@H](Oc2c(-c3cc(O)c(O)c(O)c3)oc3cc(O)cc(O)c3c2=O)[C@H](O)[C@H](O)[C@H]1O [Myricetrin] | -0.141 (inactive) |
| Oc1cc(O)c2c(c1)OC(c1ccc(O)c(O)c1)C(OC1(c3ccc(O)c(O)c3)Oc3cc(O)cc(O)c3C(O)C1O)C2 (configuration not stated) [Proanthocyanidins] | -0.126 (inactive) |
| C=C1C[C@@]2(O)O[C@@]3(C[C@H]2C(C)C)[C@@H](C)CC[C@@H]13 [Curcumol] | -0.0691 (inactive) |
| CC1=C(C/C=C(\C)CCC[C@H](C)CCC[C@H](C)CCCC(C)C)C(=O)c2ccccc2C1=O [Vitamin K1] | -0.199 (inactive) |
| COc1ccc2c(c1OC)C(=O)O[C@@H]2[C@H]1c2c(cc3c(c2OC)OCO3)CCN1C [Noscapine hydrochloride] | 0.323 (inactive) |
| CC(=O)[C@@]1(O)CC[C@H]2[C@@H]3CCC4=CC(=O)CC[C@]4(C)[C@H]3CC[C@@]21C [Hydroxyprogesterone] | 0.102 (inactive) |
| O=C(O)c1cc(O)c2c(c1)[C@H]([C@H]1c3cc(C(=O)O)cc(O)c3C(=O)c3c(O[C@@H]4O[C@H](CO)[C@@H](O)[C@H](O)[C@H]4O)cccc31)c1cccc(O[C@@H]3O[C@H](CO)[C@@H](O)[C@H](O)[C@H]3O)c1C2=O [Sennoside A] | 0.0197 (inactive) |
| Cc1cc(O)c2c(c1)C(=O)c1cc(O)cc(O)c1C2=O [Emodin] | 0.493 (inactive) |
| OC[C@H]1O[C@H](O[C@H]2[C@H](O)[C@@H](O)[C@H](O)O[C@@H]2CO)[C@H](O)[C@@H](O)[C@@H]1O [Maltose] | 0.0503 (inactive) |
| O=C(O)CCC(=O)O [Succinic acid] | 0.0297 (inactive) |
| Nc1ncnc2c1ncn2[C@@H]1O[C@H](CO)[C@@H](O)[C@H]1O [Adenosine] | 0.189 (inactive) |
| O=C1/C(=C2\Nc3ccccc3C2=O)Nc2ccccc21 [Indigo] | -0.275 (inactive) |
